Assay results published in ChEMBL document CHEMBL3988442, “University of Dundee, Small-Polar-MMV Screening Library” (2021).
For part of these data: Measured potencies and affinities stand elsewhere.

biological target: T1, Ubiquitin-activating enzyme e1, putative (Leishmania donovani (strain BPK282A1)) (UniProt E9BSI1); assay: Leishmania donovani Ubiquitin Activating Enzyme (LdE1); type: functional; set-up: scale not given: direction of the effect not stated beside the values; conditions: 30 µM
T1 sequence (whole entry): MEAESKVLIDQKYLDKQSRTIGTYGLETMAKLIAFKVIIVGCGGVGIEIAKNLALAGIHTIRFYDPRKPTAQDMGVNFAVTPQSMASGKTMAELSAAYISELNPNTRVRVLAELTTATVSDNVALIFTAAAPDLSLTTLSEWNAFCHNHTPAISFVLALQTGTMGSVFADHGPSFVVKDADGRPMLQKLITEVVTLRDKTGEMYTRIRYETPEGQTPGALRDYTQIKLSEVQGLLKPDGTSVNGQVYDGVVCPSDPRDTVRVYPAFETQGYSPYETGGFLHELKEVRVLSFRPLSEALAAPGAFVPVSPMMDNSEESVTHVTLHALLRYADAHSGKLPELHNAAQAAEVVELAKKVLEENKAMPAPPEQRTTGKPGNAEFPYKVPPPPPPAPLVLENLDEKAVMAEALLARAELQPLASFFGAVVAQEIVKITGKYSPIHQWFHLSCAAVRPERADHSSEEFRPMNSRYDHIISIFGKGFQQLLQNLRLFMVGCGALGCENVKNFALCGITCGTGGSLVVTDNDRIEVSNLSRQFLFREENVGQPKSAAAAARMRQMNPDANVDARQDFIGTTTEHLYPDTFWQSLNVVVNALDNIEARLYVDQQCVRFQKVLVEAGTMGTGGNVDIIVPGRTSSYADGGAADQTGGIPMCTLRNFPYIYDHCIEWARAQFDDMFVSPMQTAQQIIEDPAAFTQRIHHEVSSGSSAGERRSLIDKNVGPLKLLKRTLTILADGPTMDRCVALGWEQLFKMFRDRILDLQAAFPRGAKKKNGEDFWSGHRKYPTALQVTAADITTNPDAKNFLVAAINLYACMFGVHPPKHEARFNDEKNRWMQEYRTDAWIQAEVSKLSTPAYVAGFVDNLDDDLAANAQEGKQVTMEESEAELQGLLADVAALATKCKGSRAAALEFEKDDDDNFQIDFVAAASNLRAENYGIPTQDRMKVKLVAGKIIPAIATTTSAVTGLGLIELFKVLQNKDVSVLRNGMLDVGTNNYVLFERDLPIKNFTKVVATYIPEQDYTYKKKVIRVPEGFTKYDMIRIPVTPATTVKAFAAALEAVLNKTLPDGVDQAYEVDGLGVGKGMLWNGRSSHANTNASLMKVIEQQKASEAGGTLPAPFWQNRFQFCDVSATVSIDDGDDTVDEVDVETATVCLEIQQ

Structure (SMILES)	Percent Effect [%]
COc1c(CNC2CCc3cc(F)ccc32)c(C)nn1C (stereo not given)	7.79
Cc1ccc(NC2CCN(C(=O)c3cc(C(N)=O)cs3)CC2)nn1	2.67
COC[C@@H]1CC[C@H]2[C@H](CCN2S(=O)(=O)c2ccc(OC)cc2)O1	-1.3
NC(=O)CN1CCC(C(=O)N2CCCC(OCc3cccnc3)C2)CC1 (stereo not given)	2.7
Cc1ccc(F)cc1C(=O)N1C[C@@H](CN2CCOCC2)[C@@H](CO)C1	8.11
CC(C)N1CCO[C@H]2CN(C(=O)c3ccc(N(C)C)cc3)C[C@H]21	1.3
O=C(c1cc(C2CC2)on1)N1CCCC(n2cncn2)C1 (stereo not given)	15.4
CC(Cn1cccn1)NC(=O)N1CCN(Cc2cccs2)CC1 (stereo not given)	18.7
Cc1nc(-c2ccc(C(=O)O)cc2)cc(C2CCN(C(C)C)C2)n1 (stereo not given)	12
O=C(Nc1nnc(C2CC2)s1)NC1CCN(Cc2ccccc2)C1 (stereo not given)	12.8
Cc1cc(C(=O)NCc2ccnc(N3CCN(C)CC3)c2)c(C)s1	-28.2
CC(Cn1cccn1)NC(=O)NCc1cccnc1OC1CCCC1 (stereo not given)	8
Cn1ccc(CN2CCC(NC(=O)Cc3ccccc3)CC2)cc1=O	5.13
CN(C)CC(=O)N1CCC2(CCN(Cc3ccccn3)C2=O)C1 (stereo not given)	-1.3
CC(C)n1ccnc1C1CCN(C(=O)c2ccccc2)CC1	16.2
Cc1nccn1-c1cccc(C2CCCN2S(=O)(=O)N(C)C)n1 (stereo not given)	14.7
O=C(c1ccccn1)N1CCN(c2ccc(-c3cccnc3)nn2)CC1	11.7
Cc1ccccc1-c1cc(C(=O)NCCN2CCCS2(=O)=O)[nH]n1	12.8
Cc1cc2cc(C(=O)N3CC[C@H](O)[C@]4(CCCO4)C3)ccc2o1	17.3
CC(C)n1[nH]c(=O)c2c1NC(=O)CC2c1ccc2ncccc2c1 (stereo not given)	5.41
O=C(C1CCC1)N1CCn2c(COc3ncccn3)nnc2C1	3.9

biological target: Sialic acid-binding Ig-like lectin 9 (Homo sapiens) (UniProt Q9Y336); assay: Hs-Siglec9 ALPHAscreen SOP 20170721; set-up: scale not given: direction of the effect not stated beside the values; conditions: 10 µM
Sequence (Q9Y336 whole entry): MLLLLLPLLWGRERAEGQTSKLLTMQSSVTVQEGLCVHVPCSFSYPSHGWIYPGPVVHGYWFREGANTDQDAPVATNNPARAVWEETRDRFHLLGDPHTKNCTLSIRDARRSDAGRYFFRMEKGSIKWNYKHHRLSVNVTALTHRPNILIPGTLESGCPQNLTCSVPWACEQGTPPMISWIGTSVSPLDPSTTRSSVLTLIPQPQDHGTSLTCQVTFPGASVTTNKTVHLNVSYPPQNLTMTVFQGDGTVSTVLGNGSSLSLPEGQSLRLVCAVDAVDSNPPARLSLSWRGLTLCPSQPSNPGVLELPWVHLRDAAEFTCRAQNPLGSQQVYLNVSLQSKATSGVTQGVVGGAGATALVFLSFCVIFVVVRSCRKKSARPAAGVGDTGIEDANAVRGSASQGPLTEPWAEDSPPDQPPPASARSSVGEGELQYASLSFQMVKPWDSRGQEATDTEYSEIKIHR

Structure (SMILES)	Percent Effect [%]
Cc1nc[nH]c1CN1CCN(C(=O)c2cccs2)[C@H]2CS(=O)(=O)C[C@H]21	2.06
Cc1ccc(CCC(=O)N2CCCC(n3cncn3)C2)c(C)c1 (stereo not given)	2.16
Cc1cc(-c2nn(C)c(Cl)c2CN2CCOCC2CC(=O)O)no1 (stereo not given)	10.3
CCc1nc(CN2CCCN(C(=O)c3cn[nH]c3CC)CC2)cs1	-17.5
CCC(=O)N1CCC(Cc2nccnc2Nc2ccccn2)CC1	-4.87
Cn1cc(NC(=O)N2CCC(NS(C)(=O)=O)CC2)ccc1=O	0.0157
CC(C)CC(=O)N1C[C@@H]2CCN(c3ncccn3)C[C@@H]2C1	-0.117
CN(Cc1ccc2c(c1)OCCO2)C(=O)Cn1ccccc1=O	1.7
Cc1ccc(N2CCC3(CCCN(C(=O)c4cccnc4)C3)C2)nn1 (stereo not given)	11
O=C(c1cc[nH]n1)N1CCCC(c2cccc(-n3ccnc3)n2)C1 (stereo not given)	2.15
COC(=O)C1CCN(C(=O)c2ccc(N(C)S(C)(=O)=O)c(C)c2)CC1	-4.09
CC(=O)N(Cc1ncc(C)o1)C1CCN(CCCc2cnn(C)c2)C1 (stereo not given)	-5.35
O=C(c1ccc(F)cc1Cl)N1CCC(Nc2cccnn2)CC1	7.17
Cc1cc(CNc2cc(Cl)ccc2OCCS(C)(=O)=O)no1	-13.6
CN1[C@H](Cn2cccn2)C[C@@H]2CN(C(=O)Cc3cccs3)CC[C@@H]21	-0.662
Cc1cccc(CN2C[C@@H]3COC[C@]3(CNC(=O)c3ccsc3)C2)n1	-4.17
COc1ccc(C2CC(=O)Nc3c2nc2n3CCCC2)cc1OC (stereo not given)	3.86
CN(C)CCN1CCC2(CCN(C(=O)c3ccc(F)cc3)CC2)C1=O	-0.427
COc1c(CNC2CCc3cc(F)ccc32)c(C)nn1C (stereo not given)	8.9
Cc1ccc(NC2CCN(C(=O)c3cc(C(N)=O)cs3)CC2)nn1	2.8

Structure (SMILES)	Percent Effect [%]
COC[C@@H]1CC[C@H]2[C@H](CCN2S(=O)(=O)c2ccc(OC)cc2)O1	2.46
NC(=O)CN1CCC(C(=O)N2CCCC(OCc3cccnc3)C2)CC1 (stereo not given)	1.65
Cc1ccc(F)cc1C(=O)N1C[C@@H](CN2CCOCC2)[C@@H](CO)C1	5.12
CC(C)N1CCO[C@H]2CN(C(=O)c3ccc(N(C)C)cc3)C[C@H]21	-9.38
O=C(c1cc(C2CC2)on1)N1CCCC(n2cncn2)C1 (stereo not given)	-20
CC(Cn1cccn1)NC(=O)N1CCN(Cc2cccs2)CC1 (stereo not given)	-3.71
Cc1nc(-c2ccc(C(=O)O)cc2)cc(C2CCN(C(C)C)C2)n1 (stereo not given)	-4.91
O=C(Nc1nnc(C2CC2)s1)NC1CCN(Cc2ccccc2)C1 (stereo not given)	-8.9
Cc1cc(C(=O)NCc2ccnc(N3CCN(C)CC3)c2)c(C)s1	-3.6
CC(Cn1cccn1)NC(=O)NCc1cccnc1OC1CCCC1 (stereo not given)	-3.26
Cn1ccc(CN2CCC(NC(=O)Cc3ccccc3)CC2)cc1=O	-5.06
CN(C)CC(=O)N1CCC2(CCN(Cc3ccccn3)C2=O)C1 (stereo not given)	-3.23
CC(C)n1ccnc1C1CCN(C(=O)c2ccccc2)CC1	13.1
Cc1nccn1-c1cccc(C2CCCN2S(=O)(=O)N(C)C)n1 (stereo not given)	13.1
O=C(c1ccccn1)N1CCN(c2ccc(-c3cccnc3)nn2)CC1	4.87
Cc1ccccc1-c1cc(C(=O)NCCN2CCCS2(=O)=O)[nH]n1	-10.8
Cc1cc2cc(C(=O)N3CC[C@H](O)[C@]4(CCCO4)C3)ccc2o1	3.44
CC(C)n1[nH]c(=O)c2c1NC(=O)CC2c1ccc2ncccc2c1 (stereo not given)	0.703
O=C(C1CCC1)N1CCn2c(COc3ncccn3)nnc2C1	-3.93
